Compounds with a hit are over-represented: about 8% of the library has one in this group of screens.
KB-3-1 tox: KB-3-1 parental cell cytotoxicity | KB-3-1 viability, CellTiter-Glo ATP luminescence, 72 h | 400,000 tested, 1.4% active | Potency, µM (top dose mostly 46.1 µM), hits mostly cytotoxic | AID 1347075; note: % is set by controls: 0 for no effect and ±100 for the full control effect; nearly all actives have a fitted effect of over 60% in size
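Using CellTiter-Glo luminescence, growth of non-resistant KB-3-1 adenocarcinoma cells is assessed 72 h after pin-tool compound addition at 37 °C. Normalized responses across the concentration series yield fitted curves.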
SW480 rerep: induces DNA re-replication in SW480 colon adenocarcinoma cells. SW480 DNA re-replication, Hoechst DNA content imaging, 48 h. Potency, µM (titrated, usually from 46.1 µM), for the others: at the highest dose re-replication activation, most hits filed as activators. 340,000 tested, 1.8% active; note: % of control where 0% means no effect; nearly all actives have a fitted effect of over 55% in size
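Compounds, transferred as 23 nL by pin tool, were incubated with cells for 48 hr; DNA content per nucleus was then quantified by Hoechst staining and fluorescence plate imaging.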
KB-V1 cytotox: KB-V1 MDR subline cytotoxicity; 400,000 tested, 3.4% active; KB-V1 MDR cells viability, CellTiter-Glo, 72 h; Potency, µM (top dose mostly 46.1 µM), actives largely listed as cytotoxic; note: % is set by controls: 0 for no effect and ±100 for the full control effect; nearly all actives have a fitted effect of over 60% in size
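KB-V1, DMEM (no phenol red) + 10% FBS; cpd pin-transferred, titration series; 72 h, 37 degrees C; CellTiter-Glo, luminescence. Data normalized, curve-fit.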
HT1080 IDH1KD tx: HT-1080 IDH1 knockdown cell toxicity (counter line); Potency, µM (titrated, usually from 46.1 µM), for the others: at the highest dose activity, negative = toxicity, most hits filed as cytotoxic; HT-1080 IDH1 knockdown viability, ATP luminescence, 48 h; AID 686971; 360,000 tested, 2% active;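 note: 0% = DMSO wells and -100% = cell-free medium wells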
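Luminescent ATP read-out (CellTiter-Glo, 10 min at room temperature) after 48 h compound exposure at 37 °C gave viability of IDH1-knockdown HT-1080 cells. Activity was normalised to DMSO and cell-free wells, then fitted as concentration-response curves.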
MCF10A rerep: DNA re-replication induction in MCF 10a cells | MCF 10A DNA re-replication, Hoechst nuclear intensity, 48 h | 350,000 tested, 2.9% active | Potency, µM (titrated, usually from 46.1 µM), for inactives: at the top dose activity, positive = re-replication, most hits filed as activators | AID 624296; note: % of control where 0% means no effect; nearly all actives have a fitted effect of over 50% in size
HT1080NT lethal: kills 2HG-producing HT-1080-NT fibrosarcoma cells. HT-1080-NT fibrosarcoma viability, CellTiter-Glo ATP luminescence, 48 h. Potency, µM (titrated, usually from 46.1 µM), for the others: at the top dose activity, negative = less viability, usual class: cytotoxic. 360,000 tested, 1.6% active. AID 686970;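 note: NT is the 2HG producing partner of a matched IDH1 knockdown line; 0% = DMSO-treated cells and -100% = media-only wells without cells; nearly all actives have a fitted effect of over 55% in size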
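Viability of the 2HG-overproducing fibrosarcoma line after 48 hours of compound exposure at 37 degrees C was determined by luminescence with CellTiter-Glo, and concentration-effect curves were then fitted and categorized.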
An asterisk follows results filed as active; i = inactive; ? = inconclusive; / = no result shown; ! = a repeat was not active. Calls come from the whole dose curve; as a rule, active = well fitted curve in the direction sought with a large enough effect; inconclusive = small, poorly fitted or top-dose-only effect, or another doubt; inactive = no such curve, though single readings can be large; an effect the other way counts as inactive or inconclusive. Potency is the fitted concentration of half-maximal effect.

SMILES | KB-3-1 tox | SW480 rerep | KB-V1 cytotox | HT1080 IDH1KD tx | MCF10A rerep | HT1080NT lethal
Cc1ccc(CN2c3ccccc3-c3nc(SCC(=O)NCCc4ccccc4)ncc3S2(=O)=O)cc1 | i | / | i | / | / | /
N=c1c2c(n(Cc3ccc(F)cc3)c3c1CCC3)CCCC2 | ? | -1.1% | i | ? | 8.6% | ?
COc1ccc(NC(=O)CCN2C(=O)C3CC=CCC3C2=O)cc1S(=O)(=O)N1CCCCC1 (stereo not drawn) | i | -2.8% | ? | 20.6% | 0.5% | 10.9%
CCOC(=O)N1CCN(Cc2nnc(-c3ccccc3C)o2)CC1 | i | -6.1% | i | ? | 0.0% | 22.4%
Cc1ccc(OCC(=O)Nc2nonc2-c2ccc(Br)cc2)cc1C | i | / | i | / | / | /
CC(C)(C)c1ccc(C(=O)NCC(c2cccnc2)N2CCc3ccccc3C2)cc1 (stereo not drawn) | i | / | i | / | / | /
CCC(C)(C)NC(=O)/C=C/c1ccc(OC)c(S(=O)(=O)N2CCOCC2)c1 | i | / | i | 7.0% | -6.0% | 10.6%
CCOC(=O)c1c(C)[nH]c(C(=O)OCC(=O)N(C)CC(=O)Nc2ccccc2Cl)c1C | i | ? | 13µM* | -5.0% | 8.5% | -3.5%
O=C(/C=C\c1ccco1)Nc1nc(-c2ccc3ccccc3c2)cs1 | i | 4.2% | ? | -25.8% | ? | -14.7%
COc1ccc(N(CC(=O)NCCSCc2c(F)cccc2Cl)S(C)(=O)=O)cc1OC | i | 3.5% | 8.2µM* | 2.6% | 0.7% | 0.7%
CN1CCN(Cc2cc(COCc3ccccc3)c3cccnc3c2O)CC1 | ? | 6.31µM* | ? | ? | ? | ?
Cc1nc2c(sc3nc(N4CCOCC4)c4c(c32)CC(C)(C)OC4)c(-c2ccccc2)c1C(=O)O | i | 20.6µM* | i | 1.0% | 2.91µM* | 10.5%
Cc1ccc(Oc2ccc(S(=O)(=O)NCC(C)(C)N3CCOCC3)cc2)cc1 | ? | -10.6% | 11.6µM* | -10.5% | 20.6µM* | -18.9%
COC(=O)C1=C(O)/C(=C\c2ccc(OCC(=O)Nc3ccc(OC)cc3)cc2)N=C1C | i | 14.6µM* | ? | 0.9% | ? | 2.3%
O=C1c2ccccc2C(=O)C1c1ccc2ccccc2n1 | i | 0.1% | 2.59µM*! | ? | ? | ?
O=C1NC(CCc2ccccc2)C(=O)N1CCOc1ccccc1 (stereo not drawn) | i | -40.6% | i | 0.0% | 6.51µM* | 2.8%
Cc1ccc(CN2C(=O)[C@@H]3Cc4c([nH]c5ccccc45)C(C)(C)N3C2=O)cc1 | ? | -9.9% | ? | / | ? | /
Cc1nn2c(CN(C(=O)COc3ccccc3)c3ccccc3)nnc2c2ccccc12 | ? | -5.7% | 4.61µM* | -0.8% | 3.8% | -4.5%
CCOP(=O)(OCC)C(NC(=O)Nc1cccc(Cl)c1)C(N)=O (stereo not drawn) | i | 1.46µM* | ? | -1.2% | 1.9% | 2.6%
Cc1ccc(-n2c(=O)c3sc4ccccc4c3n(C)c2=O)cc1F | i | / | i | / | / | /
Cc1csc(NC(=O)CCCC(=O)O)c1-c1nc2ccccc2s1 | i | 14.6µM* | i | 10.4% | 10.9% | 10.5%
CCc1cccc(C)c1NC(=O)Cn1ncc2c3ccccc3n(Cc3ccccc3)c2c1=O | i | / | i | / | / | /
CC1=Nc2cc(C(=O)NCCc3ccccc3)ccc2Sc2c(C)ccc(C)c21 | 0.651µM* | / | 0.411µM* | / | / | /
Cc1ccc(C)c(CN2C(=O)CSc3ccc(C(=O)NCCc4ccc(Cl)cc4)cc32)c1 | i | / | i | / | / | /
Cc1ccc(-c2nc(SCC(=O)Nc3cc(S(=O)(=O)N4CCCCC4)ccc3Cl)n[nH]2)cc1 | ? | 11.4% | 16.4µM* | -15.3% | ? | -20.3%
SMILES | KB-3-1 tox | SW480 rerep | KB-V1 cytotox | HT1080 IDH1KD tx | MCF10A rerep | HT1080NT lethal
CCCC[n+]1ccn(-c2nc3ccccc3nc2[N-]S(=O)(=O)c2ccc(Br)cc2)c1 | i | 18.4µM* | i | 11.9% | ? | 24.8%
Fc1ccc(-c2nnc(CN3CCN(c4ccccn4)CC3)o2)cc1 | i | / | i | / | / | /
COc1ccc(C(=O)Nc2ccc(C(=O)OCc3cc(=O)n4nc(C5CC5)sc4n3)cc2)cc1 | i | / | i | / | / | /
COc1cccc(CNc2ncnc3onc(C)c23)c1 | 20.6µM* | / | i | / | / | /
COc1cc(C(=O)NCc2ccccc2)ccc1OC(F)F | i | -4.5% | i | -8.6% | 1.3% | -4.5%
COc1ccccc1-n1c(-c2ccccc2)c[nH]c1=S | i | -7.0% | i | 1.2% | 5.17µM* | 0.3%
COc1ccccc1-c1c(-c2ccc(O)cc2O)n[nH]c1C(F)(F)F | i | -2.8% | i | -20.0% | -2.5% | -5.2%
O=C(COc1ccccc1F)Nc1ccccc1C(=O)OCc1cc(=O)n2nc(C3CC3)sc2n1 | i | / | i | / | / | /
O=C(NC(=O)N1CCN(c2cccc(Cl)c2)CC1)c1ccc(Cl)cc1 | i | -0.3% | ? | 0.0% | 5.17µM* | ?
O=C(CN1C(=O)S/C(=C\c2ccc(Cl)cc2)C1=O)NC1C=CS(=O)(=O)C1 (stereo not drawn) | i | 23.1µM* | i | -9.0% | ? | -0.7%
N#Cc1c(NC(=O)C2CC(c3ccccc3Cl)=NO2)sc2c1CCC2 (stereo not drawn) | i | -1.9% | 25.9µM* | -0.4% | 20.6µM* | -2.3%
O=C(Nc1ccc(F)cc1)Nc1sccc1-c1nc2ccccc2s1 | i | 0.8% | i | 18.4µM* | ? | 16.4µM*
O=S(=O)(NCc1ccncc1)c1ccc(S(=O)(=O)NCC2CCCO2)cc1 (stereo not drawn) | 23.1µM* | 19.3% | i | 9.2% | 6.51µM* | 0.0%
CCCCNC(=S)NNC(=O)CCn1nc(C)c(Br)c1C | i | 8.2µM* | i | 1.12µM* | 6.1% | 0.891µM*
Cc1ccc(C(=O)N2[C@@H]3CN(C)C(=O)[C@@]2(C)[C@H]2C(=O)N(C)C(=O)[C@@H]32)cc1 | i | -9.0% | i | 10.3% | -3.5% | 21.6%
Oc1[nH]c2ccc(Br)cc2c1N=NC(=S)Nc1ccc(F)cc1 | ? | ? | ? | ? | 1.0% | ?
COc1ccc(NC(=O)c2ccc(CN3CCc4ccccc4C3)cc2)cc1OC | ? | ? | 8.2µM* | -16.7% | 14.8% | -24.3%
C[n+]1ccccc1N1CCN(c2ccccc2Cl)CC1 | 20.6µM* | 1.3% | i | -1.4% | 4.2% | -2.6%
COc1ccccc1N1CCN(C(=O)c2noc(C)c2[N+](=O)[O-])CC1 | i | ? | i | 7.6% | ? | -0.8%

Compound activity: PubChem, National Center for Advancing Translational Sciences (NCATS)
